Measured values published in PubChem BioAssay.
Where “and” joins values, the source holds several entries; their conditions need not be identical. Equal values may be shown once. Records with an inconclusive call do not appear. Calls of active or inactive are those of the source.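 How the source made its calls, unless noted: active means normalized viability below 100% at a tested concentration; inactive means the rest.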

How the values were obtained:
[1] = growth inhibition of DIPG glioma cells, dose response, cell-based, SU-DIPG-XVII, MIPE5.0, CellTiter-Glo, qHTS (AID 1347060; cut-off not given, nearly all actives have AC50 up to about 26 µM;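 on AC50: cells exposed to compound for 48 hours before viability readout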); settings: SU-DIPG-XVII viability, CellTiter-Glo ATP luminescence
[2] = growth inhibition of DIPG glioma cells, dose response, cell-based, JHH-DIPG-1, MIPE4.0, CellTiter-Glo, qHTS (AID 1347062; cut-off not given, nearly all actives have AC50 up to about 27 µM;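 on AC50: cells exposed to compound for two days before readout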); settings: JHH-DIPG-1 viability, CellTiter-Glo ATP luminescence
[3] = growth inhibition of DIPG glioma cells, dose response, cell-based, SU-DIPG-XIII, MIPE5.0, CellTiter-Glo, qHTS (AID 1347064; cut-off not given, nearly all actives have AC50 up to about 23 µM;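 on AC50: cells exposed to compound for 48 hours before the viability read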); settings: SU-DIPG-XIII viability, CellTiter-Glo ATP luminescence
[4] = viability loss in pontine glioma line – cell-based, SU-DIPG-XXV, MIPE5.0, CellTiter-Glo, qHTS, dose response (AID 1347065; cut-off not given, nearly all actives have AC50 up to about 26 µM;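 further: cells exposed to compound for 48 hours before ATP readout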); settings: CellTiter-Glo ATP luminescence
[5] = JHH-DIPG-1 glioma cell viability, MIPE5.0 library, CellTiter-Glo luminescence, qHTS (AID 1347067; cut-off not given, nearly all actives have AC50 up to about 26 µM;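 further: cells exposed to compound for 48 hours before readout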); settings: JHH-DIPG-1 glioma viability, CellTiter-Glo ATP luminescence
[6] = SU-DIPG-XXV glioma cell viability, MIPE5.0 library, qHTS (AID 1347068; cut-off not given, nearly all actives have IC50 up to about 30 µM;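 on IC50: cells exposed to compound for 48 hours before viability readout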)
[7] = SU-DIPG-VI glioma cell viability, MIPE4.0 library, CellTiter-Glo luminescence, qHTS (AID 1347066; cut-off not given, nearly all actives have AC50 up to about 30 µM;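 further: cells exposed to compound for 48 hours before readout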); settings: CellTiter-Glo ATP luminescence
[8] = sensitizers of A549 cells to miR-34 induction, primary screen, imaging, A549 dox-inducible miR-34, nuclei and caspase counts (AID 1347080;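 active means compounds whose cell count with miR-34 switched on is under 0.7 times the count with it off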); settings: A549 miR-34 inducible, Hoechst nuclei count, 48 h
[9] = survival rescue of mitochondrial mutant cells in low glucose, primary screen, MELAS cybrids, Rieske KO mouse fibroblasts, CellTiter-Glo (AID 1508586;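 active means mean z-score across replicates of 1.96 or higher in either the MELAS or the Rieske mutant cell line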;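 further: z relative to plate mean and SD of compound and empty wells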)
[10] = modifiers of HSF1 nuclear foci, imaging, Selleck Cancer Library (AID 1347162; in the data active means plate-normalised HSF1 focus index below about 0.46); settings: human cells, at 10 µM; SSMD: measured here: HSF1 foci SSMD mean; cell count: measured here: cell number; plate-normalised HSF1 focus index: stronger effect = lower value
[11] = ovarian cancer cell viability with rucaparib, profiling panel, oncology-focused library, rucaparib conditional (AID 1508598); settings: patient-derived ovarian cancer cells, CellTiter-Glo viability, 144 h, stronger effect = lower value
[12] = stronger effect = lower value, cell number ratio, induced over uninduced
[13] = measured here: relative caspase fold change +Dox/-Dox
[14] = measured here: total cells with miR-34 induction, stronger effect = lower value
[15] = measured here: total cells without miR-34 induction
[16] = MELAS cybrid survival, CellTiter-Glo 48 h, stronger effect = higher value
[17] = Rieske KO mouse fibroblast survival, CellTiter-Glo 72 h

COc1cc(N2CCC(N3CCN(C)CC3)CC2)ccc1Nc1ncnc(Nc2ccccc2S(=O)(=O)C(C)C)n1
active: AC50 [1] 6610 nM | AC50 [2] 14800 nM | AC50 [3] 5250 nM | AC50 [4] 3720 nM | AC50 [5] 16600 nM
inactive: outcome [6]

CCCNS(=O)(=O)Nc1ncnc(OCCOc2ncc(Br)cn2)c1-c1ccc(Br)cc1
0.512: fold change [8, 13]
-0.0447: z-score [9, 17]
inactive: outcome [1] | outcome [2] | outcome [3] | outcome [7] | outcome [5] | outcome [6] | fold change [8, 12] 0.925 | z-score [9, 16] -0.373
8090: cell count [8, 14]
8750: cell count [8, 15]

CS(=O)(=O)c1ccc(C(=O)Nc2ccc(Cl)c(-c3ccccn3)c2)c(Cl)c1
7240: cell count [10]
8790 and 6720: cell count [8, 14]
inactive: outcome [1] | outcome [2] | outcome [3] | outcome [4] | outcome [7] | outcome [5] | outcome [6] | fold change [8, 12] 0.865 and 0.901 | plate-normalised HSF1 focus index [10] 1.15 | z-score [9, 16] 0.265 and -0.383 | viability ([11]; at 0.000305 µM, OCI-C5x cells, with rucaparib 10 µM, 100% = cells with rucaparib alone) 124% | viability ([11]; at 0.000305 µM, OCI-C5x cells, without rucaparib) 125% | viability ([11]; at 0.000305 µM, OCI-P5x cells, without rucaparib) 106% | viability ([11]; at 0.00122 µM, OCI-C5x cells, with rucaparib 10 µM, 100% = cells with rucaparib alone) 126% | viability ([11]; at 0.00122 µM, OCI-C5x cells, without rucaparib) 125% | viability ([11]; at 0.00122 µM, OCI-P5x cells, with rucaparib 20 µM, 100% = cells with rucaparib alone) 103% | viability ([11]; at 0.00122 µM, OCI-P5x cells, without rucaparib) 102% | viability ([11]; at 0.00488 µM, OCI-C5x cells, with rucaparib 10 µM, 100% = cells with rucaparib alone) 125% | viability ([11]; at 0.00488 µM, OCI-C5x cells, without rucaparib) 124% | viability ([11]; at 0.00488 µM, OCI-P5x cells, with rucaparib 20 µM, 100% = cells with rucaparib alone) 106% | viability ([11]; at 0.0195 µM, OCI-C5x cells, with rucaparib 10 µM, 100% = cells with rucaparib alone) 115% | viability ([11]; at 0.0195 µM, OCI-C5x cells, without rucaparib) 117% | viability ([11]; at 0.0195 µM, OCI-P5x cells, with rucaparib 20 µM, 100% = cells with rucaparib alone) 107% | viability ([11]; at 0.0195 µM, OCI-P5x cells, without rucaparib) 102% | viability ([11]; at 0.0781 µM, OCI-C5x cells, with rucaparib 10 µM, 100% = cells with rucaparib alone) 123% | viability ([11]; at 0.0781 µM, OCI-C5x cells, without rucaparib) 116% | viability ([11]; at 0.0781 µM, OCI-P5x cells, with rucaparib 20 µM, 100% = cells with rucaparib alone) 106% | viability ([11]; at 0.0781 µM, OCI-P5x cells, without rucaparib) 103% | viability ([11]; at 0.313 µM, OCI-C5x cells, with rucaparib 10 µM, 100% = cells with rucaparib alone) 125% | viability ([11]; at 0.313 µM, OCI-C5x cells, without rucaparib) 127% | viability ([11]; at 0.313 µM, OCI-P5x cells, with rucaparib 20 µM, 100% = cells with rucaparib alone) 108% | viability ([11]; at 0.313 µM, OCI-P5x cells, without rucaparib) 104% | viability ([11]; at 1.25 µM, OCI-C5x cells, with rucaparib 10 µM, 100% = cells with rucaparib alone) 133% | viability ([11]; at 1.25 µM, OCI-C5x cells, without rucaparib) 116% | viability ([11]; at 1.25 µM, OCI-P5x cells, with rucaparib 20 µM, 100% = cells with rucaparib alone) 108% | viability ([11]; at 1.25 µM, OCI-P5x cells, without rucaparib) 104% | viability ([11]; at 5 µM, OCI-C5x cells, with rucaparib 10 µM, 100% = cells with rucaparib alone) 158% | viability ([11]; at 5 µM, OCI-C5x cells, without rucaparib) 149%
10200 and 7460: cell count [8, 15]
2.58: SSMD [10]
0.712 and 0.902: fold change [8, 13]
0.641 and 0.534: z-score [9, 17]
active: viability ([11]; at 0.000305 µM, OCI-P5x cells, with rucaparib 20 µM, 100% = cells with rucaparib alone) 92.5% | viability ([11]; at 0.00488 µM, OCI-P5x cells, without rucaparib) 97.6% | viability ([11]; at 5 µM, OCI-P5x cells, with rucaparib 20 µM, 100% = cells with rucaparib alone) 97.4% | viability ([11]; at 5 µM, OCI-P5x cells, without rucaparib) 99.8%

CN[C@H]1CCc2cc(OC)c(OC)c(OC)c2-c2ccc(OC)c(=O)cc21
active: AC50 [1] 105 nM | AC50 [2] 14.8 nM | AC50 [3] 132 nM | AC50 [4] 166 nM | AC50 [5] 148 nM | IC50 [6] 148 nM
